# The list is not random: actives were taken first. Their share in the collection is about 1.1%.
# UCHL1 block: human UCHL1 deubiquitinase inhibition | P09936 | purified UCHL1, Ub-rhodamine cleavage fluorescence | inhibition, % at 20 µM | 0.2% of 47,000 active
# Target sequence (P09936 whole entry, looked up): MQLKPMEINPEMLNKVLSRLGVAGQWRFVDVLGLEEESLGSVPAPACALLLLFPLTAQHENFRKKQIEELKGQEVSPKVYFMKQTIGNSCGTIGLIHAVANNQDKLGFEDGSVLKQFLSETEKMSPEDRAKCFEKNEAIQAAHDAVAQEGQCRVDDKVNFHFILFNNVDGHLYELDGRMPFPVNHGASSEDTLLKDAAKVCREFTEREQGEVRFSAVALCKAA
# OTUD3 inh: human OTUD3 deubiquitinase inhibition; purified OTUD3, Ub-rhodamine fluorescence, 2 h; 0.7% of 47,000 active; Q5T2D3; inhibition, % at 25 µM; AID 1645858
# USP7 block: blocks human USP7 ubiquitin-rhodamine cleavage | purified USP7, Ub-rhodamine cleavage fluorescence | inhibition, % at 20 µM | 0.3% of 47,000 active | AID 1645854
# Starred values were filed as active, the others as inactive; . = no result shown. No stated cut-off is given here; in the data, active means inhibition above about 30%; inactive means the rest.
SMILES,UCHL1 block,OTUD3 inh,USP7 block
O=C(Nc1cc(F)ccc1F)N1CCN(Cc2ccc3nccnc3c2)CC1,3,8,-1
COc1cccc(CN2CCC3(CC2)OC(C(=O)Nc2ccccc2)Cn2ccnc23)c1 (stereo not given),1,9,3
CCCOc1ccc(/C(O)=C2\C(=O)C(=O)N(CCN(C)C)C2c2ccc(C)o2)cc1 (stereo not given),-9,-23,-8
Cc1c(C)n(Cc2ccncc2)c2ncnc(NCC(C)C)c12,-12,-23,-13
Oc1cc(O)cc(/C=C/c2ccc(O)c(O)c2)c1,1,47*,-140
Cc1cccc(CN2CC(c3noc(-c4ccccn4)n3)CC2=O)c1 (stereo not given),-12,-17,-10
Cc1cccc(C)c1NC(=O)CCc1nc(CSc2nc3ccccc3o2)no1,0,20,-10
COc1cccc([C@H]2C[C@@](O)(CNC(=O)c3ncccc3C)[C@H](O)[C@@H](C)O2)c1,1,12,4
O=c1c(OC2O[C@H](CO)[C@H](O)[C@H](O)[C@H]2O)c(-c2ccc(O)cc2)oc2cc(O)cc(O)c12 (stereo not given in full),3,34*,-28
CCOc1ccc2c(c1)c(=O)c(C(=O)c1ccc(F)cc1)cn2CC(=O)Nc1ccc(F)cc1,30*,5,47*
CN1CCCn2nc(C3CCN(C(=O)Nc4cccc(C(F)(F)F)c4)CC3)cc2C1=O,1,0,-5
COc1ccccc1CC(=O)N(C)C(c1ccccc1)c1ccccc1,3,35*,1
O=C1c2c(O)cccc2C2(Oc3cccc4cccc(c34)O2)C2OC12 (stereo not given),28,47*,-6
COc1cc(NC(=O)Cn2c(=O)n(-c3ccc(CC(=O)NC4CCCC4)cc3)c(=O)c3ccccc32)cc(OC)c1,-1,43*,17
Cc1cc(O)c2c(c1)C(=O)c1cc(O)cc(O)c1C2=O,-5,-84,-24
COc1ccc(NC(=O)Cn2cc(C(=O)c3ccc(F)cc3)c(=O)c3cc(C)ccc32)cc1,8,6,16
COc1ccccc1-c1noc2ncnc(N(Cc3ccco3)CC3CCCO3)c12 (stereo not given),4,21,8
C=C1CCC2[C@](C)(CCC[C@]2(C)C(=O)OC)[C@H]1CCc1ccoc1CNC(C)C (stereo not given in full),5,30*,11
Cc1cc(C)c(NC(=O)CSc2nc3nccnc3c(=O)n2Cc2ccccc2Cl)c(C)c1,3,31*,2
Cn1c2ccccc2c(=O)c2c(=O)n(C3CCCCC3)c(-c3ccccc3F)nc21,-4,-10,1
CC[C@H](C)C[C@H]1CC[C@](O)([C@](C)(O)C(=O)N[C@@H]2C(=O)N3NCCC[C@@H]3C(=O)N(O)[C@@H](C)C(=O)NCC(=O)N3NCCC[C@H]3C(=O)N(O)[C@H](C)C(=O)O[C@H]2C(C)C)O[C@@H]1C,3,73*,-142
CC(C)c1ccc(C(=O)NCc2nnc3ccccn23)cc1,0,-4,-6
Cn1c(=O)c2nc(-c3ccc(Cl)cc3)nnc2n(C)c1=O,32*,7,-8
Cc1occ2c1C(=O)c1c(O)ccc(O)c1C2,97*,94*,99*
Cc1nc(CC(=O)Nc2ccc(F)cc2)sc1C(=O)NC1CC1,-3,-41,-4
SMILES,UCHL1 block,OTUD3 inh,USP7 block
CCCc1cc(=O)[nH]c(N2CCN(c3ccccc3OC)CC2)n1,1,9,-2
CSc1ncc(C(=O)NC(C)c2ccccc2)c(-c2ccccc2)n1 (stereo not given),0,11,1
CC1(C)c2ccc3c(c2C(=O)C2OC21)C(O)OC3=O (stereo not given),-5,-6,-14
CNC(=O)C1CN(C(=O)c2ccc(C#N)cc2)CC12CCCC2 (stereo not given),-4,-7,-8
COc1ccc(OC)c(NC(=O)c2cc3c(OC)cccc3[nH]2)c1,4,-3,-10
O=C(C1CC1)N1C[C@@H](c2ccccc2)[C@H](c2cc(C(F)F)n[nH]2)C1,-1,-5,-6
O=c1c(NCc2ccccc2)nccn1-c1ccc2c(c1)OCO2,5,8,.
O=C(Cn1c(=O)n(-c2ccccc2)c2ncccc21)NCc1ccc(F)cc1,-1,-4,-3
O=C(c1ccc(F)cc1)N1CCC2(CC1)COCCN(c1ncccn1)C2,-2,-1,-2
C=C1CCC2[C@](C)(CCC[C@]2(C)C(=O)OC)[C@H]1CCc1ccoc1CNC(CCSC)C(=O)O (stereo not given in full),-7,-8,2
COc1cc(-c2ccccc2)c(O)c(O)c1-c1ccccc1,36*,91*,61*
COc1ccc(NC(=O)[C@H](C)NC(=O)c2cc3c(OC)cccc3[nH]2)cc1Cl,10,88*,39*
CC(OC(=O)c1cccc(N(C)C)c1)C(=O)Nc1sccc1C(N)=O (stereo not given),-1,-2,-4
COc1ccc(NCc2cc(=O)n3[nH]c(NCc4ccc(C(C)C)cc4)nc3n2)cc1,-39,26,3
COCCN(C(=O)c1ccncc1)c1nc(-c2ccc(OC)cc2)cs1,0,-10,-41
Cc1nnc(-c2ccc3ccn(CC(=O)N4CCN(c5ccccn5)CC4)c3c2)o1,-1,0,0
COc1ccc(-c2c3c([nH]c(=O)c2C#N)-c2ccccc2CC3)cc1,-5,-19,-6
Cc1ccc(N2CC(c3nc4ccccc4n3CCCCOc3ccccc3)CC2=O)cc1 (stereo not given),8,26,13
CCS(=O)(=O)N1CCN2C(=O)c3ccccc3[C@H]2C1,0,-2,0
O=C(/C=C/c1ccc(O)c(O)c1)O[C@@H]1C[C@](O)(C(=O)O)C[C@@H](O)[C@H]1O,-4,-1,2
Cc1ccc(C)c(NC(=O)CCc2nc(CSc3nc4ccccc4o3)no2)c1,3,39*,1
CC(C(=O)NCc1cccnc1)n1c(C(F)(F)F)nc2ccccc21 (stereo not given),1,-1,1
CC(OC(=O)c1cccc(N(C)C)c1)C(=O)Nc1ncc(Cl)cc1Cl (stereo not given),75*,-2,2
COc1ccccc1CNC(=O)C1c2ccccc2C(=O)N1Cc1ccc(C)cc1 (stereo not given),3,52*,-12
CO/C1=C\C(C)=C/[C@@H](C)[C@@H](O)[C@@H](C)C/C(C)=C/C=C/[C@H](OC)[C@@H]([C@@H](C)[C@@H](O)[C@H](C)[C@@]2(O)C[C@@H](OC(=O)/C=C/C(N)=O)[C@H](C)[C@@H](C(C)C)O2)OC1=O,1,22,16
SMILES,UCHL1 block,OTUD3 inh,USP7 block
CC1CCN(Cc2nnc(-c3cn(CC(=O)NC4CCCCC4)c4ccccc34)o2)CC1,4,6,3
CCCCCCCC(=O)c1c(O)cc(O)cc1CC(=O)O,-7,-2,-13
COc1ccc(NC(=O)c2oc(=O)c3ccccc3c2-c2ccccc2)cc1Cl,6,0,10
Cc1cc(C)c(NC(=O)CSc2nnc(Cc3cccc4ccccc34)n2C)c(C)c1,-2,2,-17
CCOC(=O)C1CCN(Cc2cc(=O)oc3cc(O)c(O)cc23)CC1,76*,85*,52*
CC(=O)NCc1nc(-c2ccc3c(c2)nnn3C2CCCC2)no1,0,2,-6
Cc1nnc(NC(C)C)s1,1,0,3
COc1ccc(C(=O)COC(=O)c2ccccc2NS(=O)(=O)c2ccc(O)c([N+](=O)[O-])c2)cc1,5,36*,24

# Bioassay records (PubChem)
